PAFAH1B2 inh – PAFAH1B2 enzyme inhibitors, primary screen, biochemical, fluorescence polarization, human. AID 492953, 2010. Platelet-activating factor acetylhydrolase IB subunit alpha2 (Homo sapiens), P68402. inhibition, % at 3.39 µM. actives 1.2% (n = 340,000). recombinant PAFAH1B2, FP-rhodamine activity probe;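 active = inhibition above the mean of all tested compounds plus 3 SD, cut at about 24% in these data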
pPAFAH inh – pPAFAH enzyme inhibitors, primary screen, biochemical, fluorescence polarization, human. inhibition, % at 3.39 µM. AID 463082, 2010. recombinant pPAFAH, FP-rhodamine probe fluorescence polarization. actives 1.5% (n = 330,000);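 active = inhibition above the mean inhibition across the screen plus 3 SD, cut at about 25% in these data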;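 note: inhibitors block binding of the rhodamine activity-based probe so polarization drops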
PP1 counter – PP1-alpha phosphatase inhibitors, primary screen, counter-screen for PP5 inhibitor project, biochemical, fluorescence, OMFP substrate, single point; purified PP1alpha; actives 0.9% (n = 320,000); AID 2235, 2010; inhibition, % at 6.7 µM; Serine/threonine-protein phosphatase PP1-alpha catalytic subunit (Homo sapiens), P62136;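 active = inhibition above the mean inhibition of all tested compounds plus 3 SD, computed separately for each screening campaign, cut at about 15% in these data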
PP5 inh – PP5 phosphatase inhibitors, primary screen, biochemical, fluorescence | inhibition, % at 6.7 µM | purified PP5c, OMFP substrate fluorescence | Serine/threonine-protein phosphatase 5 (Homo sapiens), P53041 | AID 1987, 2009 | actives 0.18% (n = 320,000);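 active = inhibition above the campaign's mean inhibition across all tested compounds plus 3 SD, cut at about 9.5% in these data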
Target sequence (P53041 whole entry, looked up): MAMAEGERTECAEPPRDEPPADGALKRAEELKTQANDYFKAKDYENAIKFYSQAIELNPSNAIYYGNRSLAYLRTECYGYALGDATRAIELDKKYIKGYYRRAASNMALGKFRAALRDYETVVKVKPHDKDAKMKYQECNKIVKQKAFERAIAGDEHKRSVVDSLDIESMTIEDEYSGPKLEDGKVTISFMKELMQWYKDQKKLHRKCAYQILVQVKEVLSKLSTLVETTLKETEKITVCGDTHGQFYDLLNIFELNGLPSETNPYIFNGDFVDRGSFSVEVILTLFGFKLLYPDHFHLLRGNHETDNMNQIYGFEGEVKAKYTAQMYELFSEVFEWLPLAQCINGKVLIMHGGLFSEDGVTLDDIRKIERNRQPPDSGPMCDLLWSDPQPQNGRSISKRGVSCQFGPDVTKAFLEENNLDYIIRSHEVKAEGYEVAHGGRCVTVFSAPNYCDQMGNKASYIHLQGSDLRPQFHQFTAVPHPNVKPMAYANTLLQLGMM
PAFAH2 inh – PAFAH2 enzyme inhibitors, primary screen, biochemical, fluorescence polarization, human | Platelet-activating factor acetylhydrolase 2, cytoplasmic (Homo sapiens), Q99487 | recombinant PAFAH2, FP-rhodamine activity probe | inhibition, % at 3.39 µM | actives 0.99% (n = 340,000);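 active = inhibition above the mean over all tested compounds plus 3 SD, cut at about 30% in these data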;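 note: inhibitors block probe labeling of enzyme so polarization drops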
PAFAH1B3 FP inh – PAFAH1B3 enzyme inhibitors, primary screen, biochemical, fluorescence polarization, human. recombinant PAFAH1B3, FP-rhodamine probe. inhibition, % at 3.39 µM. actives 0.28% (n = 340,000). Platelet-activating factor acetylhydrolase IB subunit alpha1 (Homo sapiens), Q15102;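 active = inhibition above the screen-wide average of all tested compounds plus 3 SD, cut at about 25% in these data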
PP1 confirm – PP1 phosphatase inhibitors, confirmation, biochemical, fluorescence, OMFP substrate, triplicate. shares compounds with PP1 counter. purified PP1alpha. inhibition, % at 6.7 µM. actives 52% (n = 1,900). AID 2358, 2010;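 active = mean PP1 inhibition above a set limit taken from the earlier primary screen, cut at about 15% in these data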
PP5 counter – PP5 phosphatase inhibition by PP1 hits, confirmation, counter-screen for PP1 inhibitor project, biochemical, fluorescence, triplicate; shares compounds with PP1 counter; purified PP5c, OMFP fluorescence; inhibition, % at 6.7 µM; actives 4% (n = 1,900); AID 2360, 2010;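 active = mean PP5 inhibition over triplicate wells above about 9.5% taken from the earlier PP1 screen, limit read from the data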
pPAFAH confirm – pPAFAH (PLA2G7) enzyme inhibitors, confirmation, biochemical, fluorescence polarization, human; shares compounds with pPAFAH inh; actives 72% (n = 2,300); recombinant pPAFAH, FP-Rh probe fluorescence polarization; inhibition, % at 3.39 µM;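 active = mean inhibition of the triplicate above the hit cutoff set for the earlier primary screen, cut at about 25% in these data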
Each line names hits and unclear results; the compound was inactive in the other large screens (follow-up assays come after a bar, where shown). The list is not random: actives were taken first. Their share in the collection is about 3.4%.

COc1ccc(/C=C2/C(=O)N(c3nc4ccccc4s3)N=C2CSc2ccc(Cl)cc2)cc1	pPAFAH inh 51, PP1 counter 31 | PP1 confirm inactive | PP5 counter inactive | pPAFAH confirm inactive
COc1ccc(N2C3=C(CC4=C2CC(C)(C)CC4=O)C(=O)CC(C)(C)C3)cc1	none
CCN(CC)c1ccc(-c2nn3c(-c4n[nH]c5c4CCC5)nnc3s2)cc1	pPAFAH inh 35, PP1 counter 22 | PP1 confirm 31 | PP5 counter inactive | pPAFAH confirm 45
Cn1c(=O)c2c(nc(NCCO)n2CCc2ccccc2)n(C)c1=O	none
COc1ccccc1NC(=O)CSc1sc2c(O)cc(=O)[nH]c2c1C#N	pPAFAH inh 39, PP1 counter 20 | PP1 confirm inactive | PP5 counter inactive | pPAFAH confirm inactive
Cc1cc(Br)cc(C=Nc2ccc(N3CCOCC3)cc2)c1O	none
CCc1ccc(Nc2n[n+](-c3ccccc3)c(-c3c(Cl)cccc3Cl)s2)cc1	pPAFAH inh 56, PP1 counter 31 | PP1 confirm inactive | PP5 counter inactive | pPAFAH confirm 34
Cn1cccc1C(=O)NCc1ccc(S(N)(=O)=O)cc1	none
COc1ccc(N2C3=C(CC4=C2CCCC4=O)C(=O)CCC3)cc1	pPAFAH inh 44, PP1 counter 34 | PP1 confirm inactive | PP5 counter inactive | pPAFAH confirm inactive
CC(=O)C1=C(C)NC(SCC(=O)c2ccc(Cl)cc2)=C(C#N)C1c1ccco1 (stereo not drawn)	none
C(#CC1CCCC1)c1ccc2c(c1)COc1c3ccccc3nn1-2	none
O=C(c1ccc2nc(-c3ccco3)c(-c3ccco3)nc2c1)N1CCN(c2ncccn2)CC1	pPAFAH inh 49, PP1 counter 33 | PP1 confirm inactive | PP5 counter inactive | pPAFAH confirm inactive
N#Cc1c(NC(=O)CSc2nnc(-c3ccco3)n2-c2ccccc2)sc2c1CCC2	none
NC(=O)NC(=O)COC(=O)/C=C/c1cccs1	none
CN(c1ccccc1)c1ccc(/C=C(\CCC(=O)O)c2nc3ccccc3s2)cc1[N+](=O)[O-]	PAFAH1B2 inh 89, pPAFAH inh 54, PP1 counter 26, PAFAH2 inh 32 | PP1 confirm inactive | PP5 counter inactive | pPAFAH confirm 58
CC1CN(C(=O)CN2C(=O)NC3(CCCCCCC3)C2=O)CC(C)O1 (stereo not drawn)	none
CCOC(=O)c1sc(N(Cc2ccccc2)C(=O)COC(=O)c2ccc(O)cc2)nc1C	none
CNc1ccc(/C=C(\CCC(=O)O)c2nc3ccccc3s2)cc1[N+](=O)[O-]	PAFAH1B2 inh 96, pPAFAH inh 49, PP1 counter 32 | PP1 confirm 24 | PP5 counter inactive | pPAFAH confirm 38
O=C(Cn1c(=O)n(Cc2ccco2)c(=O)c2c3c(sc21)CCCCC3)c1ccccc1	pPAFAH inh 37, PP1 counter 25 | PP1 confirm 16 | PP5 counter inactive | pPAFAH confirm inactive
Cc1ccc(OCCC(=O)OCC(=O)NC2CCCC2)cc1	none
O=C(Nc1ccccc1)c1ccc2nc(-c3ccco3)c(-c3ccco3)nc2c1	pPAFAH inh 66, PP1 counter 21 | PP1 confirm inactive | PP5 counter inactive | pPAFAH confirm inactive
O=C(Nc1cccnc1)C1(c2ccccc2)CCCC1	none
O=C(NCc1ccccc1)c1ccc2nc(-c3ccco3)c(-c3ccco3)nc2c1	pPAFAH inh 71, PP1 counter 28 | PP1 confirm inactive | PP5 counter inactive | pPAFAH confirm 58
NC(=O)[C@H]1CC2(CC(c3cccc(NC(=O)[C@H]4CCC(=O)N4)c3)=NO2)CN1C(=O)CC(c1ccccc1)c1ccccc1 (stereo partly drawn)	none (no result: PAFAH1B2 inh, PAFAH2 inh, PAFAH1B3 FP inh)
CC(=O)c1ccc(NC(=O)c2ccc3nc(-c4ccco4)c(-c4ccco4)nc3c2)cc1	pPAFAH inh 62, PP1 counter 34 | PP1 confirm 25 | PP5 counter inactive | pPAFAH confirm 50
O=C(O)c1ccccc1N/N=C/c1cc(Br)cc(Br)c1O	pPAFAH inh 41, PP1 counter 23, PAFAH2 inh 35 | PP1 confirm inactive | PP5 counter inactive | pPAFAH confirm 62
O=C(NN1C(=O)/C(=C/C=C/c2ccco2)SC1=S)c1ccccc1O	pPAFAH inh 78, PP1 counter 33, PAFAH2 inh 59, PAFAH1B3 FP inh 26 | PP1 confirm inactive | PP5 counter inactive | pPAFAH confirm 67
CC(C)(C)C(=O)Nc1sc2c(c1-c1nc3ccccc3[nH]1)CCCC2	none
CN1CCN(C(=O)CCn2c(=O)c3cccn3c3cccnc32)CC1	none
c1n[nH]c(NC2=NCCC2)n1	none
CC(/C=C1\SC(=S)N(c2ccc(C(=O)O)cc2)C1=O)=C\c1ccccc1	pPAFAH inh 35, PP1 counter 44 | PP1 confirm 31 | PP5 counter inactive | pPAFAH confirm 28
O=C(O)C1Nc2c(O)cc(Cl)c([N+](=O)[O-])c2C2C=CCC12 (stereo not drawn)	PAFAH1B2 inh 51, pPAFAH inh 90, PP1 counter 42, PAFAH2 inh 77, PAFAH1B3 FP inh 63 | PP1 confirm inactive | PP5 counter inactive | pPAFAH confirm 39
COCCN(C(=O)COC(=O)c1cc2c(s1)CCC2)c1c(N)n(Cc2ccccc2)c(=O)[nH]c1=O	pPAFAH inh 56, PP1 counter 18, PAFAH2 inh 57 | PP1 confirm inactive | PP5 counter inactive | pPAFAH confirm 34
c1ccc(-c2nc(N3CCOCC3)c3ccccc3n2)nc1	none
COc1ccccc1N=Nc1ccc(O)c2ncccc12	pPAFAH inh 44, PP1 counter 19 | PP1 confirm 16 | PP5 counter inactive | pPAFAH confirm 25
O=C(COC(=O)c1sc2cc(Cl)ccc2c1Cl)Nc1ncc(Cl)cc1Cl	none (no result: PAFAH1B2 inh, PAFAH2 inh, PAFAH1B3 FP inh)

Screening results (PubChem BioAssay)
